Results taken from PubChem BioAssay (Tox21).
Results filed as inconclusive are left out. Activity calls are given as the source filed them. Unless noted, calls come from the whole dose curve; as a rule, active = well fitted curve in the direction sought with a large enough effect in the repeat runs; inconclusive = weak or mixed curves; inactive = no such curve, though single readings can be large; an effect the other way counts as inactive or inconclusive.

Experiments:
[1] = biological target: Progesterone receptor (Homo sapiens) (UniProt P06401); test: qHTS assay to identify small molecule antagonists of the progesterone receptor (PR) signaling pathway (AID 1346795; active = well fitted inhibition curve with a large enough effect in the signal ratio in the repeat runs, not every such curve was filed as active; the % refers to the signal ratio; note: potency is the fitted concentration of half-maximal effect)
Summary of the method: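 PR-UAS-bla HEK293T cells carrying a UAS-driven beta-lactamase reporter were plated in medium with 2% charcoal-stripped FBS and rested 6 hr at 37C. Compounds were added with 1 nM R5020 (final) for 16 hr, then FRET substrate loaded 2 hr at room temperature.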

[2] = qHTS assay to identify small molecule antagonists of the progesterone receptor (PR) signaling pathway - cell viability counter screen (AID 1346798); note: nearly all actives have a fitted effect of over 50% in size; note: potency is the fitted concentration of half-maximal effect; for activity change, negative = cytotoxicity: series mostly up to about 92 µM
Summary of the method: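 PR-UAS-bla HEK293T cells in medium with 2% charcoal-stripped FBS were treated with compounds plus R5020 for 16 hr at 37C. Cell viability was then read by CellTiter-Glo luminescence after 30 min at room temperature in the same wells.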

[3] = qHTS assay to identify small molecule antagonists of the TGF-beta/Smad signaling pathway - cell viability counter screen (AID 1346824); note: nearly all actives have a fitted effect of over 50% in size; note: potency is the fitted concentration of half-maximal effect
Summary of the method: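 SBE-bla HEK 293T cells were plated overnight at 37 C, then given compounds in DMSO plus TGF-beta1 (added as 0.25 ng/mL solution) for 5 hr. After the bla read, CellTiter-Glo was added to the same wells and luminescence read after 30 min at room temperature.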

[4] = qHTS assay to identify small molecule agonists of the TGF-beta/Smad signaling pathway - cell viability counter screen (AID 1346829); note: top concentration of the series differs between compounds; nearly all actives have a fitted effect of over 45% in size
Summary of the method: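 Compound-treated SBE-bla HEK 293T cells (5 hr, 37 C) were assessed for viability with CellTiter-Glo in parallel with the reporter read.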

[5] = qHTS assay to identify small molecule agonists of the TGF-beta/Smad signaling pathway (AID 1346859; active = well fitted activation curve with a large enough effect in the signal ratio in the repeat runs, not every such curve was filed as active; the % refers to the signal ratio; note: potency is the fitted concentration of half-maximal effect; for activation: series mostly up to about 77 µM)
Summary of the method: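 HEK 293T cells stably carrying a beta-lactamase reporter driven by the Smad binding element were seeded overnight, exposed to DMSO-dissolved compounds for 5 hr at 37 C, 5% CO2, then loaded with FRET substrate for 2 hr at room temperature.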

[6] = biological target: Thyrotropin-releasing hormone receptor (Homo sapiens) (UniProt P34981); test: qHTS assay to identify small molecule antagonists of the thyrotropin-releasing hormone receptor (TRHR) signaling pathway (AID 1346877; active = well fitted inhibition curve with a large enough effect in the repeat runs, not every such curve was filed as active; note: series mostly up to about 51 µM)
Summary of the method: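 Cells (TRHR-HEK293) are plated and kept 18 h at 37 °C/5% CO2. A calcium-sensitive dye is added for 2 h, compound follows for 5 min at room temperature, and TRH is then given at 1 nM final.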

[7] = biological target: Thyrotropin-releasing hormone receptor (Homo sapiens) (UniProt P34981); test: qHTS assay to identify small molecule agonists of the thyrotropin-releasing hormone receptor (TRHR) signaling pathway (AID 1346891; calls by dose curve; note: series mostly up to about 58 µM)
Summary of the method: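 TRHR-expressing HEK293 cells were plated 18 h at 37 °C/5% CO2, loaded with calcium dye 2 h at 37 °C, then given compound in DMSO; fluorescence was read kinetically for 3 min at 1 s intervals.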

[8] = Human pregnane X receptor (PXR) small molecule agonists, qHTS cell viability counter screen (AID 1346977); note: nearly all actives have a fitted effect of over 50% in size; note: potency is the fitted concentration of half-maximal effect
Summary of the method: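 PXR-Luc HepG2 cells in medium with 5% charcoal-stripped FBS were pre-incubated 5hr, then exposed to compounds for 24hr at 37C. Viability was read in the same wells by CellTiter-Fluor fluorescence, reagent added after 23hr with a 1hr incubation.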

[9] = qHTS assay to identify small molecule agonists of the progesterone receptor (PR) signaling pathway - cell viability counter screen (AID 1346799; calls by dose curve; note: nearly all actives have a fitted effect of over 45% in size; note: potency is the fitted concentration of half-maximal effect)
Summary of the method: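 PR-UAS-bla HEK293T cells, 3,000 per well in medium with 2% charcoal-stripped FBS, were preincubated 6 hr at 37C, then exposed to compounds for 16 hr; viability was read as CellTiter-Glo luminescence after 30 min at room temperature.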
% is set by controls: 0 for no effect and ±100 for the full control effect.

Chain of Progesterone receptor (Homo sapiens) (P06401 whole entry, looked up): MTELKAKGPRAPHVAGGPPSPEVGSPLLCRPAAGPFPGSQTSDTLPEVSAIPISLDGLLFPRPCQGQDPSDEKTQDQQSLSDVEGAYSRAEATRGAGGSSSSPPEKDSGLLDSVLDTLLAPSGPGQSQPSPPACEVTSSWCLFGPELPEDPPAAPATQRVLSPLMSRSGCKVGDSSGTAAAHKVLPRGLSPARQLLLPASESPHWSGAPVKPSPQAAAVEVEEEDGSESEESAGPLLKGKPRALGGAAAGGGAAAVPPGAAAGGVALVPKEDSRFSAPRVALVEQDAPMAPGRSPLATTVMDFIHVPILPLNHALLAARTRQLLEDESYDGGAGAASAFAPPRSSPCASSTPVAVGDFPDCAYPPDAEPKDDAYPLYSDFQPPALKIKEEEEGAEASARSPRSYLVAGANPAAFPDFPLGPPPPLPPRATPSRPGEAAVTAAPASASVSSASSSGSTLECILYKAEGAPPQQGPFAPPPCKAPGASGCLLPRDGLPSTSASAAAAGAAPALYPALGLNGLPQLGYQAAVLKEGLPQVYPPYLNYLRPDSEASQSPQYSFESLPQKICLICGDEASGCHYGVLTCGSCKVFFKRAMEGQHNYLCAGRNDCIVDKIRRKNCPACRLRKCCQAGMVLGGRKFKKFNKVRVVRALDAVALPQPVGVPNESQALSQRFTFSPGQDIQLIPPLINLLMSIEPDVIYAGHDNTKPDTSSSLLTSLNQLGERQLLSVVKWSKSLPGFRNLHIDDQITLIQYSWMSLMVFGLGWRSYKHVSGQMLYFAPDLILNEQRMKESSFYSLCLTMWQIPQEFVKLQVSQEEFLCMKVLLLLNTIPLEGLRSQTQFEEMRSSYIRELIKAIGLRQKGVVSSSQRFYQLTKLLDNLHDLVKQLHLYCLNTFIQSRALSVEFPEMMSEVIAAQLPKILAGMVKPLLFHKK
Chain of Thyrotropin-releasing hormone receptor (Homo sapiens) (P34981 whole entry, looked up): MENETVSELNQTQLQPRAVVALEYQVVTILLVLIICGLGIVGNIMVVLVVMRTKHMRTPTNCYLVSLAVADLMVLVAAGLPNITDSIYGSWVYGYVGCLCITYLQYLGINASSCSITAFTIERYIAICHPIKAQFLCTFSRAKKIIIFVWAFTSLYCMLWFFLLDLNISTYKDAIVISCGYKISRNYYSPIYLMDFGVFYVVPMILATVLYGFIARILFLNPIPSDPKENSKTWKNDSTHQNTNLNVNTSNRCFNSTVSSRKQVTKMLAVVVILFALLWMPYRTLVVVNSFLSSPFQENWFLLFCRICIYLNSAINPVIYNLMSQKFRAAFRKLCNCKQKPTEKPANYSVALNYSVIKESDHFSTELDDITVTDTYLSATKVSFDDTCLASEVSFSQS

Brc1c2ccccc2c(Br)c2ccccc12
active: Potency [5] 2.22 µM
inactive: activity change, negative = inhibition [1] 3.87% [at 8.39 µM] | activity change, negative = cytotoxicity [2] 3.37% [at 8.39 µM] | viability change, negative = cytotoxic [3] 16.5% [at 6.97 µM] | activity change, negative = cytotoxicity [4] -9.36% [at 6.97 µM] | activity, negative = inhibition [6] -1.3% [at 4.65 µM] | activation [7] 0.0356% [at 5.23 µM] | activity change, negative = cytotoxicity [8] 4.3% [at 8.39 µM]

CCCCCCCN
inactive: Potency [1] | Potency [2] | Potency [9] | Potency [3] | outcome [4] | Potency [5] | outcome [6] | Potency [7] | Potency [8]

NS(=O)(=O)c1ccc(N2CCCCS2(=O)=O)cc1
inactive: Potency [1] | Potency [2] | Potency [9] | Potency [3] | outcome [4] | Potency [5] | outcome [6] | Potency [7] | Potency [8]

COC(C)(C)CCO
inactive: Potency [1] | Potency [2] | Potency [9] | outcome [4] | Potency [5] | outcome [6] | Potency [7]

CCOC(=O)C(F)(F)F
inactive: Potency [1] | Potency [2] | Potency [9] | Potency [3] | outcome [4] | Potency [5] | outcome [6] | Potency [7] | Potency [8]

CC(CSC(=O)c1ccccc1)C(=O)N1C[C@@H](Sc2ccccc2)C[C@H]1C(=O)O (some centres undefined)
inactive: activity change, negative = inhibition [1] 1.77% [at 18.9 µM] | activity change, negative = cytotoxicity [2] -8.73% [at 18.9 µM] | activity change, negative = cytotoxicity [9] -1.53% [at 19 µM] | viability change, negative = cytotoxic [3] -6.88% [at 15.8 µM] | activity change, negative = cytotoxicity [4] 4% [at 15.8 µM] | activation [5] 0.21% [at 15.8 µM] | activity, negative = inhibition [6] -5.47% [at 10.5 µM] | activation [7] -0.201% [at 11.8 µM] | activity change, negative = cytotoxicity [8] 14.3% [at 19 µM]

O=C(O)C(S)C(S)C(=O)O (centres undefined)
inactive: Potency [1] | Potency [2] | Potency [9] | Potency [3] | outcome [4] | Potency [5] | Potency [8]

CCCCO
inactive: Potency [1] | Potency [2] | Potency [3] | outcome [4] | Potency [5] | Potency [8]

CC/C=C\CCOC(=O)CC
inactive: Potency [2] | Potency [9] | Potency [3] | outcome [4] | Potency [5] | outcome [6] | Potency [7]

C#CCN(C)CCCOc1ccc(Cl)cc1Cl
inactive: Potency [2] | Potency [9] | Potency [3] | Potency [5] | outcome [6] | Potency [7] | Potency [8]

O=C(Cl)c1cc(C(=O)Cl)cc(C(=O)Cl)c1
inactive: Potency [9] | Potency [3] | outcome [4] | Potency [5] | outcome [6] | Potency [7]

C#C[C@]1(O)CC[C@H]2[C@@H]3CCc4cc(OC5CCCC5)ccc4[C@H]3CC[C@@]21C
inactive: Potency [2] | Potency [9] | Potency [3] | outcome [4] | Potency [5]

COc1ccc(S(=O)(=O)N2C(=O)[C@@](c3ccccc3OC)(N3C[C@H](O)C[C@H]3C(=O)N(C)C)c3cc(Cl)ccc32)c(OC)c1
active: Potency [1] 54.5 µM
inactive: Potency [3] | outcome [4] | outcome [6] | Potency [7]

CN(C)CCN(Cc1ccccc1)c1ccccn1
inactive: Potency [3] | outcome [4] | Potency [5] | outcome [6] | Potency [7]

C=CCOc1ccccc1OCC(O)CNC(C)C (centres undefined)
inactive: Potency [2] | Potency [9] | Potency [3] | outcome [4] | Potency [5] | outcome [6] | Potency [7] | Potency [8]

COc1cc2nc(N(C)CCCNC(=O)C3CCCO3)nc(N)c2cc1OC (centres undefined)
inactive: Potency [1] | Potency [3] | outcome [4] | Potency [5] | outcome [6] | Potency [7]

O=C(c1ccc(F)cc1)C1CCN(CCn2c(=S)[nH]c3ccccc3c2=O)CC1
inactive: Potency [9] | Potency [3] | outcome [4] | outcome [6] | Potency [7] | Potency [8]

CCCCCCOC(=O)NC(=N)c1ccc(NCc2nc3cc(C(=O)N(CCC(=O)OCC)c4ccccn4)ccc3n2C)cc1
inactive: outcome [6] | Potency [7]
active: Potency [2] 21.1 µM | Potency [9] 18.8 µM

O=C(O)C1(C(=O)Nc2ccc(Cl)cc2Cl)CC1
inactive: Potency [3] | outcome [4] | outcome [6] | Potency [7] | Potency [8]

CCOC(=O)NCCOc1ccc(Oc2ccccc2)cc1
active: Potency [1] 17.2 µM
inactive: Potency [3] | outcome [4] | Potency [5] | outcome [6] | Potency [7]

CCCCCCCCCCCCN1CCCCCC1=O
inactive: Potency [2] | Potency [3] | Potency [5] | outcome [6] | Potency [7]

O=S(c1cc(Cl)cc(Cl)c1O)c1cc(Cl)cc(Cl)c1O
inactive: Potency [9] | Potency [3] | outcome [4] | Potency [5] | outcome [6] | Potency [7] | Potency [8]

CCCC(=O)Nc1ccc(O)c(C(C)=O)c1
inactive: Potency [2] | Potency [9] | Potency [3] | outcome [4] | Potency [5] | outcome [6] | Potency [7] | Potency [8]

CCCCCCCCCc1ccc(OCCOCCO)cc1
inactive: Potency [5] | outcome [6] | Potency [7]
active: Potency [1] 12.8 µM | Potency [3] 18.3 µM | Potency [8] 5.74 µM

Clc1ccc2c(c1)CCc1cccnc1C2=C1CCNCC1
active: Potency [2] 21.1 µM | Potency [8] 29.8 µM
inactive: Potency [3] | outcome [4] | Potency [5]

COCC(C)OC(C)=O (centres undefined)
inactive: Potency [2] | Potency [9] | Potency [3] | outcome [4] | Potency [5] | Potency [8]

CC1OC(=O)C(C)OC1=O (centres undefined)
inactive: Potency [2] | Potency [9] | Potency [3] | outcome [4] | Potency [5] | outcome [6] | Potency [7]

CCCCNc1ccc(C(=O)OCCOCCOCCOCCOCCOCCOCCOCCOCCOC)cc1
inactive: Potency [1] | Potency [3] | outcome [4] | Potency [5] | outcome [6] | Potency [7] | Potency [8]

Clc1ccc(Cn2c(CN3CCCC3)nc3ccccc32)cc1
active: Potency [2] 6.68 µM | Potency [9] 7.5 µM
inactive: Potency [3] | outcome [4] | Potency [5] | outcome [6] | Potency [7]

C[C@H](CCC(=O)O)[C@H]1CC[C@H]2[C@@H]3CC[C@@H]4C[C@H](O)CC[C@]4(C)[C@H]3C[C@H](O)[C@]12C
inactive: Potency [3] | outcome [4] | outcome [6] | Potency [7] | Potency [8]
active: Potency [9] 54.6 µM

Cc1cccc(C)c1OCC(=O)N[C@@H](Cc1ccccc1)[C@@H](O)C[C@H](Cc1ccccc1)NC(=O)[C@H](C(C)C)N1CCCNC1=O
active: Potency [2] 29.8 µM | Potency [8] 29.8 µM
inactive: Potency [3]

Nc1ccccc1S(=O)(=O)c1ccccc1
inactive: Potency [2] | Potency [3] | outcome [4] | Potency [5] | outcome [6] | Potency [7] | Potency [8]

C[C@@H]1C[C@H]2[C@@H]3CCC4=CC(=O)C=C[C@]4(C)[C@@]3(F)[C@@H](O)C[C@]2(C)[C@@]1(O)C(=O)COC(=O)c1ccncc1
inactive: Potency [2] | Potency [9] | Potency [3] | outcome [4] | Potency [5] | Potency [8]

O=C(O)c1nc(Cl)c(Cl)c(Cl)c1Cl
inactive: Potency [2] | Potency [3] | outcome [4] | outcome [6] | Potency [7] | Potency [8]

CC(=O)NO
inactive: Potency [9] | Potency [3] | outcome [4] | Potency [5] | outcome [6] | Potency [7] | Potency [8]

CCO[Si](CCCCl)(OCC)OCC
inactive: Potency [3] | outcome [4] | Potency [5] | outcome [6] | Potency [7] | Potency [8]

OC(CN1CCC(Cc2ccc(F)cc2)CC1)c1ccc(Cl)cc1 (centres undefined)
inactive: Potency [2] | Potency [3] | outcome [4] | outcome [6] | Potency [7]
active: Potency [8] 29.8 µM
